# According to publication PMC11062922 (Nature Chemical Biology, 2023):
# Read-outs that look alike come from different tables or passages of the source.
# Assays:
# RIPK3 = test system: RIPK3; set-up: species or system human, MV4-11 + K-562 + COLO205 + SK-N-BE2 + OVCAR-8; details: read-out: apparent Kd, n = 1
# BMPR1B = test system: BMPR1B; set-up: species or system human, MV4-11 + K-562 + COLO205 + SK-N-BE2 + OVCAR-8; details: read-out: apparent Kd; compound concentrations: 100 nM and 1000 nM (sheet 'Samples'), CATDS: 8.9058122855820206E-3; n = 1
# CAMK2B = test system: CAMK2B; set-up: species or system human, MV4-11 + K-562 + COLO205 + SK-N-BE2 + OVCAR-8; details: read-out: apparent Kd; compound concentrations: 100 nM and 1000 nM (sheet 'Samples'), CATDS: 6.4404686092337498E-3; n = 1
# CDK13 = test system: CDK13; set-up: species or system human, MV4-11 + K-562 + COLO205 + SK-N-BE2 + OVCAR-8; details: read-out: apparent Kd, compound concentrations: 100 nM and 1000 nM (sheet 'Samples'), n = 1
# PI4KB = test system: PI4KB; set-up: species or system human, MV4-11 + K-562 + COLO205 + SK-N-BE2 + OVCAR-8; details: read-out: apparent Kd; compound concentrations: 100 nM and 1000 nM (sheet 'Samples'), CATDS: 8.6005526131726403E-3; n = 1
# PIK3CB = test system: PIK3CB; set-up: species or system human, MV4-11 + K-562 + COLO205 + SK-N-BE2 + OVCAR-8; details: read-out: apparent Kd; compound concentrations: 100 nM and 1000 nM (sheet 'Samples'), CATDS: 8.3047003401232992E-3; n = 1
# WEE1 = test system: WEE1; set-up: species or system human, MV4-11 + K-562 + COLO205 + SK-N-BE2 + OVCAR-8; details: read-out: apparent Kd, compound concentrations: 100 nM and 1000 nM (sheet 'Samples'), n = 1
# CDK1_CycB1 = details: Highest Assay Concentration (M): 9.9999999999999995E-7
# CK2alpha1 = details: Highest Assay Concentration (M): 9.9999999999999995E-7
# CK2alpha2 = details: Highest Assay Concentration (M): 9.9999999999999995E-7
# ILK = test system: ILK; set-up: species or system human, MV4-11 + K-562 + COLO205 + SK-N-BE2 + OVCAR-8; details: read-out: apparent Kd; compound concentrations: 100 nM and 1000 nM (sheet 'Samples'), CATDS: 0.188303369583949; n = 1
# GSK3A = test system: GSK3A; set-up: species or system human, MV4-11 + K-562 + COLO205 + SK-N-BE2 + OVCAR-8; details: compound concentrations:0.3nM, 1nM, 3nM, 10nM, 30nM, 100nM, 300nM, 1000nM,R2:0.98891896520214295,slope:0.86644868747919301,EC50 Standard Error, by the legend:Standard error of the EC50 estimation as provided by the drc package.
# GSK3B = test system: GSK3B; set-up: species or system human, MV4-11 + K-562 + COLO205 + SK-N-BE2 + OVCAR-8; details: compound concentrations:0.3nM, 1nM, 3nM, 10nM, 30nM, 100nM, 300nM, 1000nM,R2:0.97796062612419798,slope:0.95181625856524898,EC50 Standard Error, by the legend:Standard error of the EC50 estimation as provided by the drc package.
# LATS1 = test system: LATS1; set-up: species or system human, MV4-11 + K-562 + COLO205 + SK-N-BE2 + OVCAR-8; details: compound concentrations:0.3nM, 1nM, 3nM, 10nM, 30nM, 100nM, 300nM, 1000nM,R2:0.99282697672558795,slope:1.31312375653091,EC50 Standard Error, by the legend:Standard error of the EC50 estimation as provided by the drc package.
# PKN1 = test system: PKN1; set-up: species or system human, MV4-11 + K-562 + COLO205 + SK-N-BE2 + OVCAR-8; details: compound concentrations:0.3nM, 1nM, 3nM, 10nM, 30nM, 100nM, 300nM, 1000nM,R2:0.99748458534068796,slope:1.1297658372901001,EC50 Standard Error, by the legend:Standard error of the EC50 estimation as provided by the drc package.
# PRKX = test system: PRKX; set-up: species or system human, MV4-11 + K-562 + COLO205 + SK-N-BE2 + OVCAR-8; details: compound concentrations:0.3nM, 1nM, 3nM, 10nM, 30nM, 100nM, 300nM, 1000nM,R2:0.99104054700331501,slope:1.8352310088782899,EC50 Standard Error, by the legend:Standard error of the EC50 estimation as provided by the drc package.
# ACOX1 = test system: ACOX1; set-up: species or system human, MV4-11 + K-562 + COLO205 + SK-N-BE2 + OVCAR-8; details: read-out: apparent Kd; compound concentrations:100 nM and 1000 nM (sheet 'Samples'); n = 1
# CLK2 = test system: CLK2; set-up: species or system human, MV4-11 + K-562 + COLO205 + SK-N-BE2 + OVCAR-8; details: read-out: apparent Kd, n = 1
# [1] = compound concentrations:100 nM and 1000 nM (sheet 'Samples')
# 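Throughout, for EC50: competition pulldown with Kinobeads ε in cell lysates, inhibitor preincubated 45 min at 4 °C, bound kinases quantified by LC–MS/MS against DMSO control.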
# 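Throughout, for Kd: competition pulldown with Kinobeads ε in cell lysates, inhibitor preincubated 45 min at 4 °C, bound kinases quantified by LC–MS/MS against DMSO control.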
structure (smiles),measurement,setting,value
Cl.NCc1ccc(-c2nc(-c3ccc(Cl)c(O)c3)c(-c3ccncc3)[nH]2)cc1 [SB-476429-A],potency estimated from few doses,RIPK3; [1],1.2 µM
Cn1ncc2c(N)ncnc21 [SKF-18267],potency estimated from few doses,BMPR1B,0.311 µM
same,potency estimated from few doses,CAMK2B,0.514 µM
same,potency estimated from few doses,CDK13; CATDS: 3.42159578661501E-3,2.09 µM
same,potency estimated from few doses,PI4KB,0.328 µM
same,potency estimated from few doses,PIK3CB,0.345 µM
same,potency estimated from few doses,"RIPK3; compound concentrations: 100 nM and 1000 nM (sheet 'Samples'), CATDS: 3.42256468250394E-3",2.08 µM
same,potency estimated from few doses,WEE1; CATDS: 4.2054880043609797E-3,1.18 µM
O=C1NC(=O)/C(=C/c2ccc3ncccc3c2)S1 [RO4603632-000],IC50,CDK1_CycB1,8.37e-06 M
same,IC50,CK2alpha1,5.79e-07 M
same,IC50,CK2alpha2,3.72e-07 M
COc1ccc(Nc2ncc(C#N)c(Nc3ccccc3C(N)=O)n2)cc1N1CCN(C)CC1.Cl [GSK1558669A],potency estimated from few doses,WEE1; CATDS: 4.3913811824171201E-2,0.0104 µM
O=C1N=C(Nc2ccccc2)S/C1=C\c1ccc2ncccc2c1 [RO4493940-000],potency estimated from few doses,ILK,1.5 µM
same,IC50,CDK1_CycB1,2.88e-06 M
same,IC50,CK2alpha1,6.67e-08 M
same,IC50,CK2alpha2,5.11e-08 M
CCn1c(-c2nonc2N)nc2c(C#CC(C)(C)O)nc(OCCN)cc21.CCn1c(-c2nonc2N)nc2c(C#CC(C)(C)O)nc(OCCN)cc21.Cl.Cl [GSK902056A],EC50,GSK3A,0.173 µM
same,Kd,GSK3A; read-out: apparent Kd,0.164 µM
same,EC50,GSK3B,0.296 µM
same,Kd,GSK3B; read-out: apparent Kd,0.288 µM
same,EC50,LATS1,0.0874 µM
same,Kd,LATS1; read-out: apparent Kd,0.0874 µM
same,EC50,PKN1,0.0923 µM
same,Kd,PKN1; read-out: apparent Kd,0.0923 µM
same,EC50,PRKX,0.127 µM
same,Kd,PRKX; read-out: apparent Kd,0.127 µM
Cc1cccc(Nc2nc(N[C@H]3CCCC[C@H]3N)ncc2C(N)=O)c1.Cl [GSK986310C],potency estimated from few doses,ACOX1,1.34 µM
Cl.Cl.NCC(C(=O)Nc1cc(Br)c(-c2ccnc3[nH]ccc23)s1)c1ccccc1.NCC(C(=O)Nc1cc(Br)c(-c2ccnc3[nH]ccc23)s1)c1ccccc1 (stereo not drawn) [GSK1269851A],potency estimated from few doses,CLK2; [1],0.73 µM
CONC1=NC(=O)/C(=C/c2ccc3ncccc3c2)S1 [RO4613269-000],IC50,CDK1_CycB1,2.74e-06 M
same,IC50,CK2alpha1,1.16e-07 M
same,IC50,CK2alpha2,6.53e-08 M
Cc1cccc2c(-c3ccncn3)c(-c3ccc(F)cc3)nn12 [GW515532X],potency estimated from few doses,CDK13; CATDS: 0.21960096407146401,1.8 µM
Clc1cc(Cl)cc(Nc2ccnc(Nc3cc(Cl)cc(Cl)c3)n2)c1 [GSK175726A],potency estimated from few doses,"CLK2; compound concentrations: 100 nM and 1000 nM (sheet 'Samples'), CATDS: 1.2027926669680101E-2",0.432 µM
